Measured values reported in PubChem BioAssay (Tox21).
A number with no mark means an inactive call. Activity calls are given as the source filed them. Calls come from the whole dose curve; as a rule, active = well fitted curve in the direction sought with a large enough effect in the repeat runs; inconclusive = weak or mixed curves; inactive = flat fitted curve, though single readings scatter.

Experiment: qHTS assay to test for compound auto fluorescence at 535 nm (green) in HEK293 cell free culture (AID 720682)
Details: cell-free medium, green autofluorescence 485/535 nm, stronger effect = higher value; series mostly up to 91.3 µM; activity change: at the top concentration
Excerpt: U.S. Tox21 Program National Center for Advancing Translational Sciences [NCATS] NIH Chemical Genomics Center [NCGC] U.S. Environmental Protection Agency [EPA] National Institutes of Environmental Health Sciences [NIEHS] National Toxicology Program [NTP] U.S. Food and Drug Administration [FDA] Tox21 Assay Overview: Compound auto fluorescence often interferes with screening of the compound library against various biological targets and signaling pathways. Some of these compounds may have fluorophoric properties. Such properties may interfere with the assay outputs resulting in false positives and/or negatives. To decrease such complications and ensure the compound activities are relevant in terms of biological response, the Tox21 10K compound library was screened for auto fluorescence. From the fluorophores used as reporter signals in our screening assays, the auto fluorescence equivalencies of compounds against three fluorophores have been evaluated: Triamterene, Fluorescein and Rose Bengal sodium for blue, green and red fluorescence, respectively. The fluorescence intensities were measured using Excitation/Emission wavelengths at 405/460nm, 485/535nm and 540/590nm for blue, green and red labels, respectively. This assay includes the green fluorescence data.
Tox21 Assay Protocol Summary: 5 uL of culture medium (DMEM containing 10% FBS) per well was dispensed into black wall/clear bottom 1536-well plates using a Multidrop Combi Dispenser (ThermoFisher Scientific, Waltham, MA). After 23 nL compound or DMSO vehicle was transferred into assay plate by a pintool work station (Kalypsys, San Diego, CA), fluorescence intensities in the assay plates were measured by an Envision (PerkinElmer, Shelton, CT) plate reader using three labels for measuring blue, green and red fluorescence at […] 460, 535 and 590nm respectively.
% is set by controls: 0 for no effect and ±100 for the full control effect.

| SMILES | activity change | outcome |
| --- | --- | --- |
| CCCOc1ccc2nc(NC(=O)OC)[nH]c2c1 | 0.0106% [at 46 µM] |  |
| C[Si](C)O[Si](C)(C)O[Si](C)(C)O[Si](C)C | 0.0018% |  |
| Cc1ccc(C(=O)C(C)CN2CCCCC2)cc1 (stereo not given) |  | inactive |
| CC(=O)NCCCS(=O)(=O)O |  | inactive |
| COC(Cc1ccccc1)OC | 0.0064% |  |
| NC(N)=N/N=C/c1c(Cl)cccc1Cl | 0.0375% [at 46 µM] |  |
| CCCC(=O)OCC | -0.0072% |  |
| CC(=O)/C=C/C1C(C)=CCCC1(C)C (stereo not given) | 0.0201% |  |
| COc1ccc2[nH]c(S(=O)Cc3ncc(C)c(OC)c3C)nc2n1 (stereo not given) | -0.0039% [at 46 µM] |  |
| FC(F)(F)C(F)(F)C(F)(F)C(F)(F)C(F)(F)C(F)(F)CCI | 0.108% [at 46 µM] |  |
| O=C(CCN1CCN2CCCC2C1)N1c2ccccc2Sc2ccc(Cl)cc21 (stereo not given) | -0.0554% [at 46 µM] |  |
| Nc1nc(N)c(-c2ccccc2)s1 | -0.0197% [at 46 µM] |  |
| O=S1(=O)c2cccc3cccc(c23)N1CCCN1CCN(c2ccc(F)cc2)CC1 | 0.029% [at 46 µM] |  |
| O=C1CCCCCO1 | 0.0113% |  |
| Nc1nc(CC(=O)O)cs1 | -0.0299% |  |
| CN(C)CC/C=C1\c2ccccc2COc2ccccc21 | 0.0157% [at 46 µM] |  |
| OC(CCN1CCCCC1)(c1ccccc1)C1CCCCC1 (stereo not given) | -0.0715% [at 46 µM] |  |
| CCCCOC(O)CC (stereo not given) | 0.089% |  |
| CCOc1ccc2[nH]cc(C(=O)NCc3ccccc3)c(=O)c2n1 | -0.0505% |  |
| CC(C)(C)C(=O)OCOP(=O)(COCCn1cnc2c(N)ncnc21)OCOC(=O)C(C)(C)C | 0.487% [at 46 µM] |  |

| SMILES | activity change | outcome |
| --- | --- | --- |
| O=C(O)C1CCC(C(=O)O)CC1 (stereo not given) | -0.0547% |  |
| Cc1cc(C)c(S(=O)(=O)O)cc1N=Nc1cc(S(=O)(=O)O)c2ccccc2c1O | -0.985% |  |
| CC(C)(C)c1cc(O)c(C(C)(C)C)cc1O | -0.0079% |  |
| Cc1cc(CC(=O)O)c(C)n1-c1ccc(Cl)cc1 | -0.0386% [at 46 µM] |  |
| CC(C)c1ccccc1C(C)C | 0.0986% |  |
| NC(=S)N/N=C/c1cccnc1 | 0.0284% [at 46 µM] |  |
| ClC(Cl)(Cl)c1ccc(C(Cl)(Cl)Cl)cc1 | 0.0099% |  |
| CN1CCC(=C2c3ccccc3C=Cc3ccccc32)CC1 | 0.0016% [at 46 µM] |  |
| N#Cc1c(F)cccc1F | -0.0692% |  |
| CC(=O)O[C@H]1C[C@@H]2CC[C@@H]3[C@H](CC[C@@]4(C)[C@H]3C[C@H]([N+]3(C)CCCCC3)[C@@H]4OC(C)=O)[C@@]2(C)C[C@@H]1N1CCCCC1 | -0.0141% [at 46 µM] |  |
| COc1ccc(OC)c(OC)c1 | 0.0117% |  |
| CC[C@H](C)[C@@H](C(=O)O)n1sc2ccccc2c1=O | 0.0287% |  |
| O=C(O)Cc1sc(-c2ccccc2)nc1-c1ccc(Cl)cc1 |  | inactive |
| CN1CCC(OC(c2ccccc2)c2ccccc2)CC1 | -0.251% [at 18.6 µM] |  |
| Cc1ccc(C(N)=O)cc1N | -0.0341% |  |
| CCCCCCCCCCCCCCCCCBr | -0.0304% [at 18.6 µM] |  |
| C[C@@H](C1=C(CCN(C)C)Cc2ccccc21)c1ccccn1 | -0.0106% [at 46 µM] |  |
| CC(C)(C)c1cc(CO)cc(C(C)(C)C)c1O | -0.0998% [at 95.7 µM] |  |
| CCCCCCCC/C=C\CCCCCCCC(N)=O | -0.0776% |  |
| CCCCCCCCCC(=O)OCC | 0.0833% |  |
